Experimental findings from PubChem BioAssay (NCI) are described below.

Compounds without any hit were thinned out: in the full panel of roughly 83,000, 20% have a hit.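 Activity criterion: percent growth below 10, measured after cells in 96-well plates were exposed to a single compound concentration for 48 hours.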 Values without a mark were called inactive. The source made the active and inactive calls.

For this assay, the system named is HL-60(TB) leukemia. Kind of assay: NCI-60 one-dose screen, 48 h (100 = growth as untreated, 0 = no growth, -100 = all killed). The settings on record: 10 µM unless noted.
In the case of `CN1NC(c2ccccc2)NN(C)C1=O`, the growth was 105%.

`O=C(N/N=C\c1ccc(Cl)cc1)C(=O)N/N=C\c1ccc(Cl)cc1`: the growth was 108%.

With `CCCCCCCC(=O)SCC/C=C/[C@@H]1CC(=O)NCc2nc(cs2)C2=N[C@@](C)(CS2)C(=O)N[C@@H](C(C)C)C(=O)N1`, the growth was 8.7% (active).

On to `CON1CCC[C@]2(C)[C@H]3CC[C@@H]4[C@H]5[C@@H](O)C(C)(C)CC[C@]5(CO)CC[C@@]4(C)[C@]3(C)CC[C@H]2C1(C)C`, for which the growth is 91.5%.

Regarding `COc1cc2c(cc1O)CCc1cc(O)cc(OC)c1-2`, the growth was 76.4%.

As for `O=C(NC1=CC(=O)c2ccccc2C1=O)c1ccccc1`, the growth is -30.8% (active).

`c1ccc2c(c1)oc1cc3sccc3nc12`: the growth is 103%.

`O=[N+]([O-])c1ccc2[nH]c(=S)n(/C=C(/c3ccc(Cl)cc3Cl)S(=O)(=O)Cc3ccc(Cl)cc3Cl)c2c1`: the growth is 101%.

In the case of `CCOC(=O)C1=C(C)NC(SCc2cc(=O)oc3ccc(F)cc23)=N[C@@H]1c1cccc2ccccc12`, the growth is 78.4%.

For the compound `C[N+]1=C(/C=C/c2ccc(O)c3ncccc23)C(C)(C)c2ccccc21`, the growth was 32.5%.

In the case of `COc1ccc2oc(=O)cc(Cn3cc(Cn4cnc5c4c(=O)n(C)c(=O)n5C)nn3)c2c1`, the growth is 107%.

Regarding `CN(C)c1ncnc2c1cnn2C`, the growth is 108%.

As for `COc1cc(/C=C/C(=O)c2c(C)nc3ccccc3c2C)ccc1OCCCCOc1cc2c(cc1OC)C(=O)N1CCC[C@H]1C=N2`, the growth was -34.1% (active).

In the case of `CCCCOc1nc2ccc(OC)cc2cc1-c1cc(-c2ccc(Cl)cc2)nc(-c2ccc(Cl)cc2)c1`, the growth is 103%.

As for `CC1=CC(=O)C(C(C)=Nc2ccccc2Cl)C(=O)O1` (centres undefined), the growth was 101%.

`CC(C)[N+](C)(CCOC(COc1ccccc1)COc1ccccc1)C(C)C`: the growth was 30.7%.

Turning to `CCOc1cc2ncc(C#N)c(Nc3ccc(OCc4cccc(F)c4)c(Cl)c3)c2cc1NC(=O)CCCCC1CCSS1` (centres undefined), the growth is 108%.

Turning to `N=C(N)c1ccc(-c2ccc(-c3ccc(-c4cccs4)s3)s2)cc1F`, the growth was 99.7%.

Take `COc1ccc2c(c1)CC[C@@H]1[C@@H]2CC[C@]2(C)C3C(=CC(COC(C)=O)C4C(=O)N(c5ccc(Cl)cc5)C(=O)C43)C[C@@H]12` (some centres undefined): the growth was 88.4%.

Consider `Clc1ccc(Nc2nc(Nc3ccccc3)nc(Nc3ccc(-c4cc(-c5ccc(Cl)cc5)on4)cc3)n2)cc1`, for which the growth is 55.3%.

With `Clc1ccc(/C=C2\CCCC3=C2N=C2SC=NN2C3c2ccc(Cl)cc2)cc1` (centres undefined), the growth was 91.1%.

As for `C=C1CC[C@@H]2[C@@](C)(CCC[C@]2(C)C(=O)O)[C@@H]1CC[C@H](CO)CCO`, the growth is 93.7%.

Take `Cc1nc2ccccc2c(/C=C/c2ccc(C(F)(F)F)cc2)c1C(=O)/C=C/c1ccccc1`: the growth was -19% (active).

For the compound `CN1CCN(c2ccc3nc(/N=C/c4ccc5sc(-c6ccc([N+](=O)[O-])cc6)nc5c4)sc3c2)CC1`, the growth was 109%.

For `CC(=O)C1=C(O)C=C2Oc3c(C(=O)/C=C/c4cc(Cl)cc(Cl)c4)c(O)c(C)c(O)c3[C@]2(C)C1=O`, the growth was -34.8% (active).

On to `CCCCN1CCN(c2ccc3nc(-c4ccc5nc(-c6ccc(OCC)cc6)[nH]c5c4)[nH]c3c2)CC1`, for which the growth is 34.3%.

As for `COc1ccc(NC(=O)c2sc3nc4c(cc3c2N)C(O)CCC4)cc1` (centres undefined), the growth is 93.2%.

For `Cc1ccc(Nc2ncnc3c2sc2ncccc23)cc1`, the growth was 71.2%.

In the case of `S=C(Nc1ccccc1)N1CCCCC1`, the growth is 93.5%.

For `Oc1c(CN2CCN(c3ccccc3F)CC2)cc(Br)c2cccnc12`, the growth is -34.4% (active).

Consider `CC1(C)N=C(N)N=C(N)N1c1cccc(CCCCOc2ccccc2)c1`, for which the growth was 13.6%.

`CCN1CCN(Cc2ccc(NC(=O)Nc3nc(-c4cc(OC)c(OC)c(OC)c4)cs3)cc2C(F)(F)F)CC1`: the growth is 8.19% (active).

With `COc1ccc2c3c([nH]c2c1)C(=O)c1nc(C)ccc1C3=O`, the growth is 59%.

Take `COc1ccc(/C=N/NC(=O)COCC(=O)N/N=C/c2ccc(OC)cc2)cc1`: the growth is 102%.

Regarding `COc1ccc(/C=C2\COc3ccc(O)cc3C2=O)cc1OC`, the growth is 3.81% (active).

As for `Cn1ncc(Cl)c1-c1cc(C(=O)N[C@H](CN)Cc2cccc(F)c2)sc1Cl`, the growth was 12.2%.

Take `S=C(S)Oc1cccc2cccnc12`: the growth is 80.7%.

With `O=C(NCc1cccnc1)c1cc(-c2csc3c(=O)cc(N4CCOCC4)oc23)cc2c1OCCO2`, the growth was -35.1% (active).

Consider `CN1C(=O)/C(=C2\SC(=Nc3ccccc3)N(Nc3ccccc3)C2=O)c2ccccc21`, for which the growth was 108%.
